Test results as given in the OligoGym collection.

target: CT47A1; test: pooled miR-30 sensor sort-seq; sequence = guide strand; conditions: shRNA
Further: reference of the scale not given here.

Sequence | sensor-assay potency score (higher = more potent)
TATCTGAGTCCTCCTCGGCGCT | -1.49
TATGAGGATGTGGTCGTTGTGA | -0.634
TCACCTTGTTTTCTGCATCCTT | 0.106
TCTGCGTCTGGTTCCTCTGTGG | -0.289
TTGACGGTTCTCTATGAGGATG | -1.48
TTTAGTGACTTCCTCTGGGGCC | -0.087
TGTTCTTTCTCTTCCTCGCCTG | 0.234
TTGTTCTTTCTCTTCCTCGCCT | 0.277
ATTTAGTGACTTCCTCTGGGGC | -0.669

target: CTBP2; test: as above; conditions: shRNA

Sequence | sensor-assay potency score (higher = more potent)
TCGTTTAGAACCTTCTCGTGGA | 0.661
TTGCTTGCTGGTCTATTACTGA | -0.788
TAAGGCTTTCTCGTCCACCAGG | -0.686
TTCGTTGAGATTGCAGTGCAAG | -1.27
AATCGCTGTCTCTTGACTTTGT | 0.0201
TAAAATATGACGCTGAATCCAA | -0.138
TTGTGAGTCACTGGGATGCCTC | -1.08
TACCTTCACAAATTCTGTCCAA | -0.0172
TTGCAGTGCAAGGAGACGCAGT | -0.883
TATCCGCACGATCACTCTCAGG | -1.62
TTGCTGGTCTATTACTGACCAA | -0.982
ACAAATTCTGTCCAATCGCTGT | -0.83
TTCGTTTAGAACCTTCTCGTGG | -0.189
TTTCCTGCGTCGACTGCGCGTC | -0.459
TTATGTTCGTTGAGATTGCAGT | -0.485
TATGGTAAAGTCATTGATGAGG | -1.17
TTCGGGGCATCTTTCAACGGAC | -0.791
TAGAGTCCGCTGTCTCTTCCAC | -0.12
TGCTGGTCTATTACTGACCAAG | -1.63
TTCTGTCCAATCGCTGTCTCTT | -0.623
TCGCTGTCTCTTGACTTTGTGC | -1.38
TTGAGATTGCAGTGCAAGGAGA | -0.597
AATTTCTTAAGCTTTCTGGGAT | 0.0586
